Source: PubChem
gsp antagonist: antagonizes gsp, the McCune-Albright syndrome mutation. gsp-mutant cells, cAMP HTRF, 30 min. Potency, µM (highest dose often 76.9 µM), without a hit: at the top dose activity change, negative = inhibition, hits mostly inhibitors. 340,000 tested, 0.4% active; calls by dose curve; cell line not stated here;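 further: intracellular cAMP measured with PDE inhibitor Ro 20-1724 present during compound exposure; potency means the concentration at half of the fitted maximal effect; on the % scale 0 is the no-effect control and ±100 the full control effect; nearly all actives have a fitted effect of over 65% in size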
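Cells in G418 medium, seeded 16-24 h, 37C; buffer exchange to DPBS + 1 mM CaCl2, 0.5 mM MgCl2, 0.05% BSA; cpds in DMSO + […] (300 uM stock), 30 min 37C; HTRF cAMP detection.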
IDH1 R132H inh: inhibitors of human mutant IDH1 R132H. O75874. IDH1-R132H enzyme, NADPH consumption, diaphorase/resazurin fluorescence. Potency, µM (titrated, usually from 76.6 µM), inactives show at the highest dose activity change, negative = inhibition, usual class: inhibitors. 390,000 tested, 0.093% active; further: potency means the concentration at half of the fitted maximal effect; on the % scale 0 is the no-effect control and ±100 the full control effect; nearly all actives have a fitted effect of over 65% in size
Target sequence (O75874 whole entry R132H, stated change not applied): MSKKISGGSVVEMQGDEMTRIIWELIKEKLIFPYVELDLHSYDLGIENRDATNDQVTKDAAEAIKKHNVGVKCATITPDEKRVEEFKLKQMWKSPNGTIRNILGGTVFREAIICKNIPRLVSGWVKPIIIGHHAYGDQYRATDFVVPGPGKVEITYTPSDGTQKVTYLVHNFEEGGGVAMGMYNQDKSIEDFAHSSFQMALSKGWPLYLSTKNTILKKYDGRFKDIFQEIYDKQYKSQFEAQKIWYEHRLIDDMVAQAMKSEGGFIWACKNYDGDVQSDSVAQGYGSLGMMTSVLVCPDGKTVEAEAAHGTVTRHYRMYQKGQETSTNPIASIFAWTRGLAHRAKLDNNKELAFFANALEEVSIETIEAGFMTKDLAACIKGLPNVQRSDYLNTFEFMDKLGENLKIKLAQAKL
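IDH1-R132H (0.5 ug/mL) preincubated 30 min with compound, then NADPH (0.016 mM) and alpha-KG (2 mM) added; 80 min at RT, pH 7.5. Remaining NADPH coupled via diaphorase/resazurin to fluorescence (540/590 nm); concentration-response curves normalized to no-enzyme control.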
BRCA1 expr up: BRCA1 expression activation; MCF7-BRCA1-FFLuc reporter, luminescence, 48 h; response scale: scaled: vehicle 0%, 10 µM genistein 100%; Potency, µM (doses to about 46.1 µM), for inactives: top-dose activation, hits mostly activators; 380,000 tested, 1.1% active; AID 624202; further: potency means the concentration at half of the fitted maximal effect; nearly all actives have a fitted effect of over 80% in size
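MCF7 cells carrying a BRCA1-firefly luciferase reporter (2000 cells/well, phenol-red free MEM) were attached for 2 h at 37 °C, then given compounds for 48 h. Luminescence was read 15 min after luciferase reagent; activity normalized to genistein (10 microM) and DMSO.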
gsp ag: gsp mutant agonism | Potency, µM (highest dose often 76.9 µM), without a hit: at the top dose activation (cAMP increase), usual class: activators | 340,000 tested, 0.13% active | gsp mutant cells, cAMP HTRF, 30 min; active means well fitted activation curve with a large enough effect; inconclusive means small, poorly fitted or top-dose-only effect, or another doubt; inactive means no such curve, though single readings can be large or run the other way; cell line not stated here;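 further: phosphodiesterase inhibitor Ro 20-1724 added with compounds to block cAMP breakdown; potency means the concentration at half of the fitted maximal effect; nearly all actives have a fitted effect of over 60% in size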
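Cells stably selected in G418 were plated at 2000/well, grown 16-24 hr, then given compounds in DMSO with the PDE inhibitor […] (300 uM solution added) for 30 min at 37C; cAMP was read by HTRF.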
IL-2 act: activates IL-2 in a cell-based reporter assay; IL-2 activation reporter assay, cell-based qHTS; stimulated with anti-CD3/CD4/CD28 beads; in transgenic mouse T cells; activation, % (series mostly up to about 46 µM); 360,000 tested, 0.065% active; in the data active means activation above about 50%; inconclusive means mostly about 30% to 49%; further: 0% is about no effect
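Unstimulated transgenic mouse T cells, 750 per well, received compound and, after 60 minutes, anti-CD3/anti-CD4 bead plus anti-CD28 stimulation. EGFP and DsRed were quantified after 18 hours.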
Numbers without * were called inactive; [ ] = another dose, or the depositor's remark. Rows were chosen to be rich in hits. Some 1.5% of all compounds tested hit in one or more screens of this group. Unless noted, the call rests on the fitted dose curve; in most records, active means well fitted curve in the direction sought with a large enough effect; inconclusive means small, poorly fitted or top-dose-only effect, or another doubt; inactive means no such curve, though single readings can be large; an effect the other way counts as inactive or inconclusive.

Screening O=C(Nc1cccc(-c2ccc(N3CCOCC3)nn2)c1)c1ccccc1Cl returned gsp antagonist 0%, IDH1 R132H inh 0%, BRCA1 expr up 2.5µM*, gsp ag 4% and IL-2 act -3.
For Nc1nc(COc2ccc3ccccc3c2)cs1 the results were gsp antagonist -7%, IDH1 R132H inh 8%, BRCA1 expr up 6.3µM*, gsp ag 6% and IL-2 act -2.
`C(=N\Nc1nc2ccccc2[nH]1)/c1c[nH]c2ccccc12` gave gsp antagonist 40µM*, IDH1 R132H inh 3%, BRCA1 expr up -9%, gsp ag 4%[15.4 µM] and IL-2 act -6.
For CCOC(=O)C1(C)CCN1C(=O)c1cc(F)cc(F)c1 (configuration not stated) the results were BRCA1 expr up 5% and IL-2 act 0.
For O=C(Nc1ccc2c(c1)OCO2)OCc1ccccc1 the results were gsp antagonist -13%, IDH1 R132H inh 1%, BRCA1 expr up 2.2µM*, gsp ag -30% and IL-2 act 2.
For CN(C)c1ccc(/C=C/c2ccnc3ccccc23)cc1 the results were BRCA1 expr up 49%.
`CCOC(=O)/C(C#N)=C(C)/C=C1\Sc2ccccc2N1CC` gave gsp antagonist -4%, IDH1 R132H inh 4%, BRCA1 expr up 3.2µM*, gsp ag -2%[15.4 µM] and IL-2 act 2.
For C(=N\N1CCN(c2ccccn2)CC1)/c1ccco1 the results were gsp antagonist 4%, IDH1 R132H inh -4%, BRCA1 expr up 53%, gsp ag 28% and IL-2 act 0.
Screening COc1cc(OC)c(/C=C/c2cc3c4ccccc4ccc3[n+](C)c2)c(OC)c1 returned BRCA1 expr up 57%.
For CCN(CC)S(=O)(=O)c1cccc(C(=O)Nc2cc(C)cc(C)c2)c1 the results were gsp antagonist -12%, IDH1 R132H inh 7%, BRCA1 expr up 41%, gsp ag 2% and IL-2 act 0.
For COc1ccc(C)cc1NC(=O)c1ccc2c(SCC(=O)O)c3c(nc2c1)CCCC3 the results were gsp antagonist -10%, IDH1 R132H inh 0%, BRCA1 expr up 1%, gsp ag -26% and IL-2 act 2.
`CC(C)c1ccc(/C=N/Nc2cc(N3CCOCC3)nc(N3CCOCC3)n2)cc1` gave gsp antagonist -11%, IDH1 R132H inh 5%, BRCA1 expr up -28%, gsp ag -9%[15.4 µM] and IL-2 act 0.
Screening COc1ccc(NC(=O)CCCc2ccccc2)cc1OC returned gsp antagonist 0%, IDH1 R132H inh 12%, BRCA1 expr up 11µM*, gsp ag inconclusive and IL-2 act -1.
Screening O=C(Nc1ccc(-c2nc3cccnc3s2)cc1)c1ccc(Cl)nc1 returned gsp antagonist -4%, IDH1 R132H inh -6%, BRCA1 expr up 1.8µM*, gsp ag 8%[15.4 µM] and IL-2 act -2.
`COc1ccccc1/C=N/Nc1nccnc1Cl` gave gsp antagonist 0%, IDH1 R132H inh -4%, BRCA1 expr up 11µM*, gsp ag 25% and IL-2 act -1.
For Cc1nc2c(c(=O)c3ccccc3n2C)c(=O)n1C1CCCCCC1 the results were gsp antagonist 7%, IDH1 R132H inh 4%, BRCA1 expr up 52%, gsp ag 20%[15.4 µM] and IL-2 act 1.
For CCN(CC)S(=O)(=O)c1cccc(C(=O)NCCc2ccccc2)c1 the results were gsp antagonist -16%, IDH1 R132H inh 5%, BRCA1 expr up 6.3µM*, gsp ag inconclusive and IL-2 act 0.
Screening CCOc1ccc(/C=N/NC(=O)c2cc3ccccc3cc2OC)cc1 returned gsp antagonist 28µM*, IDH1 R132H inh -10%, BRCA1 expr up -11%, gsp ag -12% and IL-2 act -4.
`O=C(Nc1ccc2c(c1)OCO2)Nc1ccc(F)cc1F` gave gsp antagonist 1%, IDH1 R132H inh 3%, BRCA1 expr up 3.2µM*, gsp ag inconclusive and IL-2 act -1.
